Compound activity deposited in PubChem by National Center for Advancing Translational Sciences (NCATS).
DT40 TDP1 no CPT: qHTS for Inhibitors of human tyrosyl-DNA phosphodiesterase 1 (TDP1): qHTS in cells in absence of CPT. AID 686978, 2013. actives 15% (n = 420,000). DT40 Tdp1-/- hTDP1 cells, no CPT, ATP luminescence, 48 h. Potency, µM (highest dose often 46.2 µM), most hits filed as inhibitors; further: nearly all actives have a fitted effect of over 55% in size
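Chicken DT40 Tdp1-/- cells complemented with human TDP1, screened without camptothecin (DMSO vehicle only), 400 cells/well. Compounds pin-transferred, cells incubated at 37 °C for at least 48 hr. Growth read as ATP-dependent luminescence (CellTiter-Glo, 30 min at RT).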
uPA surface inh: blocks generation of uPA at the cell surface | cell surface uPA generation assay, qHTS | Potency, µM (highest dose often 38.3 µM), usual class: inhibitors | actives 0.31% (n = 330,000); active means well fitted inhibition curve with a large enough effect; inconclusive means small, poorly fitted or top-dose-only effect; inactive means no such curve, though single readings can be large or run the other way; tested in mouse RAW 264.7 cells; further: nearly all actives have a fitted effect of over 55% in size
DT40 TDP1 CPT: DT40-hTDP1 cell growth loss with CPT; Potency, µM (titrated, usually from 46.2 µM), actives largely listed as inhibitors; actives 12% (n = 420,000); chicken DT40 Tdp1-/-;hTDP1 cells + 20 nM CPT, ATP luminescence, 48 h; AID 686979; further: nearly all actives have a fitted effect of over 55% in size
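Chicken DT40 Tdp1-/- cells complemented with human TDP1, 400 cells/well, exposed to compounds plus 20 nM camptothecin for at least 48 h at 37 C; viability read as ATP content by CellTiter-Glo luminescence.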
IL-1B inflam inh: inflammasome signaling inhibition, IL-1 beta readout. actives 4.7% (n = 360,000). AID 743279. activity change, % at 57.5 µM. THP-1 LPS/ATP IL-1B secretion, AlphaLISA, 16 h; hits give low values; in the data active means activity change below about -50%; inconclusive means mostly about -30% to -49%
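THP-1 cells pretreated 1 hr with compounds (up to 57.5 uM final), then stimulated with LPS (250 ng/mL final) plus ATP (1.25 mM final); secreted IL-1B measured by AlphaLISA after 16 hr, decreased signal indicating inhibition.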
HT1080 IDH1KD tx: toxicity to HT-1080 IDH1 knockdown cells (counter line) | HT-1080 IDH1 knockdown viability, ATP luminescence, 48 h | Potency, µM (titrated, usually from 46.1 µM), most hits filed as cytotoxic | actives 2% (n = 360,000) | AID 686971
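HT-1080-IDH1KD cells (IDH1 knocked down), 750/well in RPMI with 5% FBS, treated with compound 48 h at 37 degrees C. Viability by CellTiter-Glo luminescence, normalised to DMSO and no-cell wells; concentration-response curves classed.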
HT1080-NT tox: kills 2HG-producing HT-1080-NT fibrosarcoma cells | actives 1.6% (n = 360,000) | HT-1080-NT fibrosarcoma viability, CellTiter-Glo ATP luminescence, 48 h | Potency, µM (doses to about 46.1 µM), usual class: cytotoxic | AID 686970;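 further: NT is the 2HG producing partner of a matched IDH1 knockdown line; nearly all actives have a fitted effect of over 55% in size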
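Viability by CellTiter-Glo luminescence after 48 h compound exposure at 37C of HT-1080-NT cells (750/well, RPMI, 5% FBS). % activity scaled between DMSO wells and medium-only wells, then curve-fitted and categorized by curve class.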
Large screens that a line does not name were inactive. An excerpt weighted towards active compounds, which were near 19% of everything screened. Unless noted, the call rests on the fitted dose curve; in most records, active means well fitted curve in the direction sought with a large enough effect; inconclusive means small, poorly fitted or top-dose-only effect, or another doubt; inactive means no such curve, though single readings can be large; an effect the other way counts as inactive or inconclusive.

CCCCC(=O)NC(c1ccccc1OC)c1ccc2cccnc2c1O (stereo not drawn)	DT40 TDP1 no CPT 18µM, DT40 TDP1 CPT 21µM, HT1080 IDH1KD tx 2.6µM, HT1080-NT tox inconclusive
COc1ccccc1C1CC(c2ccc(Cl)cc2)Nc2nc(N)nn21 (stereo not drawn)	DT40 TDP1 no CPT 16µM, DT40 TDP1 CPT 10µM, HT1080-NT tox inconclusive (no result: uPA surface inh)
CCN(CC)S(=O)(=O)c1cccc(NC(=O)COc2ncnc3sccc23)c1	DT40 TDP1 no CPT 16.4µM, DT40 TDP1 CPT inconclusive
CCOC(=O)c1c(-c2ccccc2)csc1NC(=O)c1cc(=O)c2ccc(C)cc2o1	none (no result: uPA surface inh, IL-1B inflam inh, HT1080 IDH1KD tx, HT1080-NT tox)
Cc1cccn2c(=O)c(C(=O)NC(C)c3ccccc3)c(O)nc12 (stereo not drawn)	DT40 TDP1 no CPT inconclusive, DT40 TDP1 CPT 18µM (no result: uPA surface inh, IL-1B inflam inh, HT1080 IDH1KD tx, HT1080-NT tox)
COc1ccc(-c2ccc(CCC(=O)O)n2CC(=O)Nc2cccc(Cl)c2C)cc1	none (no result: uPA surface inh, IL-1B inflam inh, HT1080 IDH1KD tx, HT1080-NT tox)
CCOc1cc(S(=O)(=O)NC2CCCC2)ccc1Cl	none
O=C(NCC(c1cccnc1)N1CCN(c2ccccc2F)CC1)c1cccc(Cl)c1 (stereo not drawn)	DT40 TDP1 no CPT 16.4µM, DT40 TDP1 CPT 20.6µM, IL-1B inflam inh inconclusive
CC1=C(C(=O)Nc2cccc(C(=O)N3CCC(C(N)=O)CC3)c2)SCCO1	none
CC(C)c1ccc(-c2nnc3n(CCc4ccccc4)c(=O)c4ccccc4n23)cc1	DT40 TDP1 no CPT 18µM, DT40 TDP1 CPT inconclusive (no result: uPA surface inh, IL-1B inflam inh, HT1080 IDH1KD tx, HT1080-NT tox)
CCC(NC(=O)c1cc(COc2cc(C)c(Cl)c(C)c2)on1)c1ccncc1 (stereo not drawn)	DT40 TDP1 no CPT 21µM, DT40 TDP1 CPT inconclusive
COc1ccc(NC(=O)/C(=C\c2ccc(OC)c(OC)c2)NC(=O)c2ccco2)cc1	none
COc1ccc(N2CCN(C(CNC(=O)c3ccco3)c3cccnc3)CC2)cc1 (stereo not drawn)	DT40 TDP1 no CPT inconclusive, DT40 TDP1 CPT inconclusive
CN(C)c1nc(=NCc2ccco2)ss1	DT40 TDP1 no CPT 0.0366µM, DT40 TDP1 CPT 0.146µM, IL-1B inflam inh -89.4
COc1cc(/C=N/N=C(N)N)ccc1OCc1ccccc1Cl	DT40 TDP1 no CPT 15µM, uPA surface inh inconclusive, DT40 TDP1 CPT inconclusive, IL-1B inflam inh -66
COc1ccc2oc(-c3ccc(C)c(NC(=O)c4ccc(N5CCCCC5)c([N+](=O)[O-])c4)c3)nc2c1	none (no result: uPA surface inh, IL-1B inflam inh, HT1080 IDH1KD tx, HT1080-NT tox)
COc1cccc(/C=N/NC(=O)c2c(-c3ccccc3)noc2C)c1OC	none
Cc1ccccc1-c1csc(C(C)(O)c2ccc(F)c(F)c2)n1 (stereo not drawn)	DT40 TDP1 no CPT inconclusive, DT40 TDP1 CPT inconclusive, HT1080 IDH1KD tx inconclusive (no result: uPA surface inh)
CC(=O)Nc1cccc(NC(=O)CCNC(=O)c2ccccc2)c1	none
CCCCn1c(N)c(N(CCOC)C(=O)c2cccc(-n3cnnn3)c2)c(=O)[nH]c1=O	none
O=C(NCC1CCCO1)C(c1cccs1)N(Cc1cccs1)C(=O)Cn1nnc(-c2cccs2)n1 (stereo not drawn)	DT40 TDP1 no CPT 18µM, DT40 TDP1 CPT 16µM
COc1ccc(-c2csc(NC(=O)c3nc(-c4ccccc4)oc3C)n2)cc1	none
Cn1c(CNc2nc3ccccc3n2C)nc2ccccc21	none
COc1ccc(C(C)(NC(C)=O)c2nc(-c3cccc(NC(C)=O)c3)cs2)cc1 (stereo not drawn)	DT40 TDP1 no CPT inconclusive, DT40 TDP1 CPT inconclusive (no result: uPA surface inh)
NC(=O)c1c(NC(=O)c2ccc([N+](=O)[O-])o2)sc2c1CCCC2	DT40 TDP1 no CPT inconclusive, DT40 TDP1 CPT inconclusive, HT1080 IDH1KD tx inconclusive, HT1080-NT tox inconclusive (no result: IL-1B inflam inh)
COCCCn1c(=O)c2sccc2n(Cc2cccc(C)c2)c1=O	DT40 TDP1 no CPT inconclusive, DT40 TDP1 CPT inconclusive
CCN(CC)C(=O)Cn1cc(C(=O)C(=O)N2CCN(c3ccc([N+](=O)[O-])cc3)CC2)c2ccccc21	DT40 TDP1 no CPT 7.3µM, DT40 TDP1 CPT 6.5µM, IL-1B inflam inh inconclusive
CCCC1=Nc2cc(C(=O)NCCCOC(C)C)ccc2Sc2ccccc21	DT40 TDP1 no CPT 4.1µM, DT40 TDP1 CPT 4.6µM, HT1080 IDH1KD tx 18µM, HT1080-NT tox 12µM
